Bioassay records: PubChem, several laboratories
Sampled rows, rich in hits. Any-hit rate of the full collection: about 3.6%.
BoNT-F LC inh: blocks Botulinum neurotoxin F light chain protease. inhibition, % at 10 µM. AID 588497. Multiplex microsphere protease cleavage assay, flow cytometry. actives 0.22% (n = 360,000); in the data active means inhibition above about 35%, passing the limit was not always enough; inconclusive means no clear call, values can overlap the other calls; further: plate controls were buffer without enzyme for full effect and enzyme alone for no effect
Bead autofluor: counter-screen for toxin protease inhibitors: compound fluorescence | compound autofluorescence counterscreen, microsphere flow cytometry; active compounds read high | fluorescence intensity (test concentration not listed) | actives 3.1% (n = 360,000); in the data active means fluorescence intensity above about 16000; inconclusive means no clear call, values can overlap the other calls
MazEF act: MazEF (E. coli) toxin RNase activation. P0AE70. FAM/BHQ RNA-DNA oligo cleavage fluorescence, 5 h. actives 0.32% (n = 350,000). activation, % at 20 µM. AID 504720; in the data active means activation above about 50%
Anthrax LF prot: anthrax lethal factor protease inhibition. P15917. multiplex microsphere protease cleavage assay, LF. inhibition, % at 10 µM. actives 0.12% (n = 360,000). AID 588501; further: plate controls were buffer without enzyme for full effect and enzyme alone for no effect
Target sequence (P15917 whole entry, looked up): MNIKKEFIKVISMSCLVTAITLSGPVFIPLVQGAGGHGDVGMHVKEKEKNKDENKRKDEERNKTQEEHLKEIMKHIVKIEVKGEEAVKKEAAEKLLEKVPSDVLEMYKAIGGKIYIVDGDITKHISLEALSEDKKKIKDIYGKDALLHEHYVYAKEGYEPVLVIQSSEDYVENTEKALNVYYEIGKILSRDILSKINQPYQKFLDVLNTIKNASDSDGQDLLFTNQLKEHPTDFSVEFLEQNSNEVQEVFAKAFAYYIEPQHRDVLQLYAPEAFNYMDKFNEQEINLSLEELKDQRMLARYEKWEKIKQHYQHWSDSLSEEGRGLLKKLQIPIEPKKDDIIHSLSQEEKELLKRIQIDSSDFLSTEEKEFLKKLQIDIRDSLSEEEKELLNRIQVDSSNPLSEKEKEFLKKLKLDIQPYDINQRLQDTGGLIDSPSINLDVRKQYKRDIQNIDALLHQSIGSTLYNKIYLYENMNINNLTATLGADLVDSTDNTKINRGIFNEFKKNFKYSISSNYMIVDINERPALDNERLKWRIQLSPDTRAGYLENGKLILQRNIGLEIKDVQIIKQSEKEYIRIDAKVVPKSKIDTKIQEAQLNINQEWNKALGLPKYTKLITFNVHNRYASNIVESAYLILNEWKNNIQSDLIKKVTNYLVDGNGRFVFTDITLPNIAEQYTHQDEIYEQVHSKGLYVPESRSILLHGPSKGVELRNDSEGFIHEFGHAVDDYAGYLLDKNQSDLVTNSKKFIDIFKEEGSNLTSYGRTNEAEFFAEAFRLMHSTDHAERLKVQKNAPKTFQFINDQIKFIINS
BoNT-A LC inh2: BoNT A light chain protease inhibition. inhibition, % at 10 µM. actives 0.17% (n = 360,000). AID 588499. multiplex microsphere protease substrate cleavage, flow cytometry; further: plate controls were buffer without enzyme for full effect and enzyme alone for no effect
* = called active by the depositor; ? = inconclusive; nt = no result given; + = active, no number; ! = a repeat was not active. Unless noted, no stated cut-off is given here; in the data, active means inhibition above about 30%; inconclusive means no clear call, values can overlap the other calls; inactive means below that.

SMILES	BoNT-F LC inh	Bead autofluor	MazEF act	Anthrax LF prot	BoNT-A LC inh2
COc1ccc(C2OC(=O)CC2C(=O)NC2CCCCCC2)cc1OC (centres undefined)	-7	22084*	-16	-2	-6
COc1ccc(Nc2nc(N3CCCCC3)nc(N3CCCCC3)n2)c(OC)c1	-2	10251	0	-5	-1
N#Cc1ccc(NC(=S)NC(=O)C2CCCCC2)cc1	6	3611	5	-10	0
Cc1ccc(-n2c(N)c(C(N)=O)sc2=S)c(C)c1	1	18506*	-7	0	3
CCN1CCc2ccccc2C1	-14	5888	1	-9	-1
CCN(CC)c1nc2ccccc2n2cnnc12	-4	23917*	-10	-8	-2
COc1cc(C2NC(=O)NC(c3ccccc3)=C2C(C)=O)ccc1OCC#N (centres undefined)	-1	23457*	-16	-2	1
CCOC(=O)N1CCN(c2nc(-c3ccco3)cc(C(F)(F)F)n2)CC1	2	8698	-4	-7	2
O=C(CSc1nnc(-c2ccc(Cl)cc2)n1-c1ccccc1)N/N=C/c1ccccc1C(=O)O	41*	4314	-6	-2	4
O=C1[C@H](Oc2ccccc2)[C@@H](c2ccccc2)N1c1ccncc1	5	3441	9	-6	0
NC(=O)NNC1=Nc2cccc3cccc1c23	2	4540	-4	2	0
CCOc1cc(/C=N/NC(=O)C(=O)Nc2cc(Cl)ccc2C)ccc1O	2	2005	19	3	0
Cc1ccc(S(=O)(=O)C2(C(=O)N3CCCCCC3)CC2)cc1	-4	16721*	2	-4	?
CCOC(=O)C1CCN(Cc2c(F)cccc2Cl)CC1	-6	25112*	-4	0	-5
COc1ccc(-n2nc(C(=O)NCC(=O)N3CCN(c4ccccn4)CC3)c3ccccc3c2=O)cc1OC	-3	3346	1	-2	-1
Cc1nnc(SCC(=O)NCCN2C(=O)CSC2=O)n1-c1ccccc1	-3	3453	-8	-7	0
O=C(OCc1ccc(F)cc1)c1ccc2c(c1)-c1ccccc1C2=O	10	2485	-1	2	3
CC(C)CNC(=O)CSc1nc2nn(-c3ccccc3)c(=O)c-2c2n1CCCCC2	-1	4942	-4	-2	-1
Cc1cc(F)ccc1C(O)c1ncc(-c2cccc3ccccc23)[nH]1 (centres undefined)	3	3748	nt	-9	0
Cc1nc(Nc2ccc3c(c2)OCO3)c2oc3ccccc3c2n1	-5	24138*	7	-4	?
C[N+](C)(C)CCN1C(=O)c2ccccc2C1=O	2	5663	nt	3	1
Cc1cccc(N2C(=O)CC(N3CCN(C(=O)c4ccccc4)CC3)C2=O)c1 (centres undefined)	0	23162*	6	-1	0
C=CCOc1ccc(C2c3c(oc4ccccc4c3=O)C(=O)N2CCCN2CCOCC2)cc1 (centres undefined)	3	7696	11	-7	0
CCn1cc(C(=O)NCc2ccc3c(c2)OCO3)c(=O)c2cc(S(=O)(=O)N(C)C)ccc21	3	9237	6	-2	1
CCCCCCOc1ccc(C(=O)n2cnc(N)n2)cc1	-2	21741*	-4	1	2
SMILES	BoNT-F LC inh	Bead autofluor	MazEF act	Anthrax LF prot	BoNT-A LC inh2
COc1ccccc1C(CNC(=O)c1cccc(S(=O)(=O)Nc2ccc(F)cc2)c1)N1CCCC1 (centres undefined)	6	25818*	-8	3	2
COc1ccc(NC(=O)c2sc3nc(-c4cccnc4)ccc3c2N)cc1	nt	nt	-13	nt	nt
Cc1ccc2[nH]c3c(c2c1)CC/C(=C/c1ccccc1)C3=O	12	8375	3	-6	3
CS(=O)(=O)N1CCN(C(=O)c2csc3ccccc23)CC1	-4	24374*	1	-1	-3
O=[N+]([O-])c1ccc(C=NNc2ccccc2)cc1	-3	3590	28	-7	-1
COc1ccc(-n2c(O)c(C(C)=NCC3CCCO3)c(=O)[nH]c2=O)cc1 (centres undefined)	7	4409	3	-9	0
COc1ccc(/C=C2\SC(=S)N(CC(=O)NC3C=CS(=O)(=O)C3)C2=O)cc1 (centres undefined)	-5	5640	-2	-3	0
O=C(OCc1ccc(COC(=O)c2cccnc2Cl)cc1)c1cccnc1Cl	-4	4600	-15	-7	0
COc1ccc(C)cc1-n1nnnc1SC/C(O)=C(\C#N)c1nc2ccccc2[nH]1	-1	21719*	2	1	0
COCOCCn1cc(CN2CCS(=O)(=O)N(Cc3ccc(-c4ccc(F)nc4)cc3)C(CC(C)C)C2=O)nn1 (centres undefined)	1	3204	-1	0	1
O=C(O)CCN1C(=O)/C(=C/c2ccc(-c3nc4ccccc4s3)o2)SC1=S	-1	3505	6	19	17
CC1=C(C(=O)OC(C)C)C(c2ccc(F)cc2)NC(=O)N1 (centres undefined)	-2	16191*	4	0	0
O=C(CCCc1ccccc1)NCCCN1CCOCC1	4	22241*	13	3	2
Cc1ccc(Sc2c([N+](=O)[O-])ncn2C)cc1	2	15373	-7	-8	2
COC1=C/C(=C/c2c(N)n3cc(C)sc3nc2=O)C=CC1=O	22	4949	-49	14	6
Fc1ccc(CSc2nc3ccccc3[nH]2)c2ccccc12	-2	2740	54*	1	0
Cc1cc2nc(N=C(N)N)nc(C)c2cc1C	4	2676	11	-1	0
CCc1nnc(NC(=O)Nc2ccccc2OC)s1	1	22103*	1	-7	?
N#Cc1c2n(c3c(=O)n(Cc4ccccc4Cl)cnc13)CCCCC2	-12	2794	4	-2	-1
CC(C)Cn1c(N)c(C(=O)CSc2nnc(-c3ccco3)n2C)c(=O)n(C)c1=O	2	3941	7	6	0
O=[N+]([O-])c1c(NCCCO)cc(Sc2nc3ccccc3s2)c2nonc12	2	23409*	114*	-2	?
CSCCC1NC2(C(=O)Nc3c(Cl)cccc32)[C@@H]2C(=O)N(C3CCCC3)C(=O)[C@H]12 (some centres undefined)	2	21812*	-1	-2	2
CC1(C)CC(=O)C(C=NCCN2CCN(C(=O)CC3CCCC3)CC2)=C(O)C1	-3	3069	-2	-4	0
CCN(CC)c1ccc(NC(=O)Nc2cccc(C(C)=O)c2)cc1	-13	19762*	-8	-10	5
CC1(C)CC(=O)C(C=NCCCn2ccnc2)=C(O)C1	2	21981*	2	-1	1
CCCN(Cc1cc2ccc(C)cc2[nH]c1=O)S(=O)(=O)c1ccccc1	1	2886	3	3	0
Cc1cccc(C(=O)NNC(=O)c2ccccc2Br)c1	45*	3428	12	6	1
Cc1cccc(C(=O)N=c2c(C#N)cc3c(=O)n4cccc(C)c4nc3n2Cc2ccco2)c1	20	3674	54*!	17	8
